Some test systems named below: MRCKA; MST1R; MST4; MTOR; MUSK; MYLK2.
Holding throughout (details): concentration: 1 μM, replicates: in singlicate; n = 1
Another assay concerns T1, MRCKB.
T1 construct: gene CDC42BPB

A further assay has as its system T2, MST1.
T2 construct: gene STK4

Another assay relates to T3, MST2.
T3 construct: gene STK3

Another assay relates to T4, MST3.
T4 construct: gene STK24

Molecules are shown by their SMILES.
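Also: KINOMEscan kinase panel screen.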

`CC(C)N1CCC(n2cnc(-c3ccc(F)cc3)c2-c2ccnc(N)n2)CC1` [SB-223132]: the “%Inh” value in the assay on MRCKA is reported as 18%; in the assay on MRCKB, 0%; in the assay with MST1R, 0%; with MST1, 0%; in the assay with MST2, 0%; in the assay on MST3 it was 29%. Further, the “%Inh” value is on record as 0% in the assay on MST4, 27% in the assay on MTOR, 0% in the assay with MUSK and 6% with MYLK2.

With `COc1ccc(NC(=O)Nc2ccc(C)c(-c3ccc(C(=O)Nc4ccncc4)cc3)c2)cc1` [GSK1398475], the “%Inh” value was 19% in the assay on MRCKA; 0% in the assay on MRCKB; 36% in the assay on MST1R; 0% in the assay with MST1; 0% in the assay with MST2; 0% in the assay with MST3. Besides, the “%Inh” value is listed as 0% in the assay with MST4, 4% in the assay on MTOR, 0% in the assay on MUSK and 0% with MYLK2.

On to `CN1c2ccc(-c3ccc(C(=O)NCCO)cc3)cc2-c2[nH]ncc2S1(=O)=O`, for which the “%Inh” value was determined as 0% in the assay on MRCKA; 5% with MRCKB; 0% in the assay with MST1R; 5% in the assay on MST1; 35% in the assay with MST2; 10% with MST3. Moreover, the “%Inh” value with MST4 is recorded as 0%; with MTOR, 23%; in the assay with MUSK, 0%; in the assay on MYLK2, 0%.

For `O=C(Nc1ccccc1)Nc1ccc(Oc2ccc3nccn3n2)cc1`, the “%Inh” value in the assay on MRCKA is 0%; in the assay with MRCKB, 0%; in the assay on MST1R it was 18%; with MST1, 0%; in the assay with MST2, 0%; in the assay with MST3 it was 11%. In addition, the “%Inh” value was determined as 0% in the assay on MST4, 12% with MTOR, 9% with MUSK and 0% in the assay with MYLK2.

Turning to `Nc1nc(-c2cccnc2)c(-c2ccnc3ccccc23)s1` [GW684083], the “%Inh” value amounted to 0% with MRCKA; 0% with MRCKB; 18% in the assay on MST1R; 4% in the assay with MST1; 10% with MST2; 10% in the assay on MST3. The “%Inh” value in the assay on MST4 came to 0%; with MTOR, 27%; with MUSK, 11%; with MYLK2, 0%.

On to `CS(=O)(=O)CCNCc1ccc(-c2ccc3ncnc(Nc4ccc(OCc5ccccc5)c(Cl)c4)c3c2)o1.Cl` [GW574783], for which the “%Inh” value with MRCKA was 0%; in the assay on MRCKB it was 2%; in the assay with MST1R, 17%; with MST1 it was 23%; in the assay on MST2, 0%; with MST3 it was 0%. For the same compound, the “%Inh” value in the assay with MST4 is given as 0%; in the assay on MTOR it was 30%; with MUSK, 19%; in the assay on MYLK2, 16%.

With `CSc1ccc(NC2=C(c3ccccc3Cl)C(=O)NC2=O)cc1` [SB-342411], the “%Inh” value stood at 0% in the assay with MRCKA; 0% in the assay on MRCKB; 27% in the assay with MST1R; 6% with MST1; 0% in the assay with MST2; 0% in the assay with MST3. The “%Inh” value in the assay with MST4 is 8%; in the assay with MTOR it was 13%; in the assay with MUSK, 0%; in the assay with MYLK2, 8%.

In the case of `Cc1ccc(NC(=O)c2cccc(C#N)c2)cc1-c1ccc(C(=O)Nc2ccncc2)cc1` [GSK1398463], the “%Inh” value in the assay with MRCKA is on record as 3%; in the assay on MRCKB it was 8%; in the assay on MST1R, 38%; with MST1, 0%; with MST2, 0%; in the assay on MST3 it was 0%. Besides, the “%Inh” value was 0% in the assay with MST4, 4% with MTOR, 10% with MUSK and 26% with MYLK2.

For the compound `Nc1n[nH]c2nnc(-c3ccccc3)cc12` [SB-517389], the “%Inh” value with MRCKA was found to be 16%; with MRCKB, 0%; with MST1R, 27%; with MST1, 0%; in the assay with MST2 it was 5%; in the assay with MST3, 0%. In addition, the “%Inh” value in the assay on MST4 was found to be 0%; with MTOR, 14%; in the assay with MUSK it was 8%; in the assay on MYLK2, 13%.

Turning to `c1ccc(-c2ccc3c(-c4ccnc(Nc5ccc6c(c5)OCCO6)n4)cnn3n2)cc1` [GW818941], the “%Inh” value in the assay on MRCKA was determined as 11%; with MRCKB it was 6%; in the assay with MST1R it was 41%; with MST1 it was 23%; in the assay on MST2, 4%; in the assay on MST3 it was 1%. Besides, the “%Inh” value in the assay with MST4 was 0%; in the assay on MTOR it was 17%; in the assay with MUSK it was 16%; in the assay on MYLK2 it was 27%.

For `Cl.Fc1ccccc1COc1ccc(Nc2ncnc3ccc(-c4nnc(C(F)(F)F)o4)cc23)cc1Cl` [GW424170], the “%Inh” value is 7% in the assay on MRCKA; 0% with MRCKB; 18% in the assay with MST1R; 0% in the assay on MST1; 0% in the assay with MST2; 0% in the assay on MST3. Further, the “%Inh” value with MST4, in the assay on MTOR, in the assay on MUSK and in the assay on MYLK2 was 0% throughout.

In the case of `Nc1nc(-c2ccc3c(N)n[nH]c3c2)cc(N2CCCCC2)n1` [GSK2228768], the “%Inh” value in the assay on MRCKA stood at 0%; in the assay on MRCKB, 0%; with MST1R, 11%; in the assay on MST1 it was 0%; in the assay on MST2, 0%; in the assay on MST3, 0%. Moreover, the “%Inh” value is recorded as 0% in the assay on MST4, 0% in the assay with MTOR, 3% with MUSK and 0% in the assay with MYLK2.

For `Nc1nccc2scc(-c3ccc4c(c3)CCN4C(=O)Cc3cc(F)ccc3F)c12` [GSK2587663], the “%Inh” value with MRCKA is recorded as 15%; in the assay on MRCKB, 0%; in the assay with MST1R, 35%; with MST1, 8%; with MST2, 3%; in the assay with MST3, 15%. Besides, the “%Inh” value in the assay on MST4 is 0%; in the assay with MTOR it was 4%; with MUSK, 10%; with MYLK2, 0%.

Turning to `Clc1ccc(-c2cc(-c3c[nH]nc3-c3ccccn3)ccn2)cc1` [GW681251], the “%Inh” value turned out to be 0% with MRCKA; 1% with MRCKB; 0% in the assay on MST1R; 0% with MST1; 0% in the assay with MST2; 0% in the assay with MST3. Further, the “%Inh” value with MST4 is listed as 0%; in the assay with MTOR, 20%; with MUSK, 12%; in the assay with MYLK2, 0%.

For the compound `COc1cc2c(Nc3cccc(NC(=O)c4ccccc4)c3)ncnc2cc1OCCCN1CCOCC1` [GSK223810], the “%Inh” value in the assay on MRCKA was found to be 15%; in the assay with MRCKB, 4%; in the assay on MST1R, 0%; in the assay with MST1, 4%; in the assay with MST2, 0%; in the assay on MST3 it was 10%. The “%Inh” value in the assay with MST4 came out at 0%; with MTOR, 6%; in the assay with MUSK, 1%; in the assay with MYLK2 it was 0%.

On to `CC(=O)Nc1n[nH]c2ncc(-c3ccccc3)cc12` [SB-548492], for which the “%Inh” value in the assay with MRCKA is 0%; in the assay with MRCKB, 10%; in the assay on MST1R, 41%; in the assay on MST1 it was 0%; with MST2, 1%; with MST3, 5%. Besides, the “%Inh” value in the assay with MST4 is recorded as 15%; in the assay on MTOR, 6%; with MUSK, 9%; in the assay on MYLK2, 37%.

On to `CS(=O)(=O)CCNCc1nc(-c2ccc3ncnc(Nc4ccc(OCc5cccc(F)c5)c(Cl)c4)c3c2)cs1.Cl` [GW583340], for which the “%Inh” value with MRCKA is 0%; with MRCKB it was 0%; in the assay on MST1R it was 38%; with MST1 it was 0%; in the assay with MST2, 8%; in the assay with MST3, 15%. The “%Inh” value with MST4 came out at 0%; with MTOR, 4%; in the assay with MUSK it was 0%; with MYLK2, 0%.
